According to PubChem BioAssay (NCI):
This is part of a sample that, as a whole, favours compounds with a hit. Of some 83,000 tested, about 20% had one in any assay.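 Cell lines were cultured in 96-well plates, exposed to a single compound concentration, and assessed for percent growth 48 hours later.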 Activity calls are given as the source filed them. Rule for the calls: active = growth percent below 10; inactive = the rest.

The compounds below were run on HL-60(TB) leukemia (assay: NCI-60 one-dose screen, 48 h (100 = growth as untreated, 0 = no growth, -100 = all killed)). Details: 10 µM unless noted.

Structure (SMILES) | growth
COc1ccc(/C=C/c2c(C(=O)/C=C/c3ccc(F)cc3)c(C)nc3ccccc23)cc1 | 24.2% (inactive)
c1ccc(Nc2nc(Nc3ccccc3)nc(Nc3ccccc3)n2)cc1 | 63.8% (inactive)
CCCCOC(=O)Oc1ccc(C(=O)Oc2ccc(OCC)cc2)cc1 | 109% (inactive)
CCCCn1c2cc(OCc3cn(-c4ccc(Cl)cc4)nn3)ccc2c2ccnc(C)c21 | -46.5% (active)
CN(C)c1nc(N)nc(Cn2c(-c3nonc3N)nc3ccccc32)n1 | 94.2% (inactive)
CO/C=C/C(=O)c1cc2cnc3c(=N)cc(NC(=O)C(C)C)c([nH]1)c23 | -0.789% (active)
C=C1C(=O)O[C@H]2[C@H]1CC/C(COC(=O)NCC(C)c1ccc(CC(C)C)cc1)=C\CC[C@@]1(C)O[C@@H]21 (stereo not given in full) | -29.8% (active)
COc1ccc(/C=C/C(=O)c2c(O)c(C)c(O)c3c2OC2=CC(O)=C(C(C)=O)C(=O)[C@]23C)cc1 | -34.6% (active)
CCCNC(=O)Oc1ccc(/C(=C(/C)Cc2ccc(OC)cc2)c2ccc(OCCN3CCCC3)cc2)cc1 | 51.9% (inactive)
CC(C)CN(C(=O)c1ccc(Cl)cc1)c1c(N)n(CC(C)C)c(=O)[nH]c1=O | 90.8% (inactive)
CC(C)C[C@H](NC(=O)[C@H](Cc1cccc2ccccc12)NS(=O)(=O)c1cccc2cccnc12)B(O)O | -17.2% (active)
CCn1c(=O)c2c(=O)c3c4c(oc3oc2c2ccccc21)C(=O)c1ccccc1C4=O | -18.8% (active)
O=C1Nc2ccccc2/C1=C/c1cn(C[C@@H](O)Cn2c3ccccc3c(=O)c3ccccc32)c2ccccc12 | 82% (inactive)
Cc1ccc(-c2nc(N3CCNCC3)c3oc(-c4ccc(C)cc4)nc3n2)cc1 | -69.3% (active)
BrCc1cccc(C[P+](c2ccccc2)(c2ccccc2)c2ccccc2)c1 | 12.2% (inactive)
CC(=O)Nc1cc(C)ccc1C | 100% (inactive)
Cc1ccc2oc(=O)cc(-c3sc(N4CCCCC4)nc3-c3ccccc3)c2c1 | 95% (inactive)
COc1cc(/C=C2\C(=O)N(CCOc3cc(O)c4c(=O)cc(-c5ccccc5)oc4c3)c3ccccc32)cc(OC)c1O | -9.06% (active)
Cn1cc(-c2noc(-c3cn(C)c4ncccc34)n2)c2cc(Cl)ccc21 | 80.2% (inactive)
CC1Cc2ccccc2O1 (stereo not given) | 102% (inactive)

Structure (SMILES) | growth
COc1ccc(-c2nc(SCC(C)C)nc(Nc3ccc(C(=O)O)cc3)c2C#N)cc1 | 99.7% (inactive)
COc1cc([C@H](C)c2ccc3ccccc3c2)cc(OC)c1OC | -5.85% (active)
CCC(CC)(N(CC(=O)O)CC(=O)O)C(CC)(CC)N(CC(=O)O)CC(=O)O | 79.1% (inactive)
FC(F)(F)c1cccc(CNC2CCN(CCc3ccccc3)CC2)c1 | 46.2% (inactive)
Nc1nc(N)c(N=Nc2c(Br)cc(S(N)(=O)=O)cc2Br)c(N)n1 | 105% (inactive)
COc1ccccc1OCC(=O)N1CCCCCC1 | 93.6% (inactive)
NC(CSC(c1ccccc1)(c1ccccc1)c1cccc2ccccc12)C(=O)O (stereo not given) | 88.5% (inactive)
CCN(CC)c1ccc(/C=C/c2cc(C)c3ccccc3n2)cc1 | 59.1% (inactive)
COc1cccc2c1O/C(=C\c1ncc([N+](=O)[O-])n1C)C2=O | -14.8% (active)
CCC(C)C1NC(=O)C(CC(C)C)NC(=O)C(C)NC(=O)C(C(C)C)NC(=O)C(CCCCN)NC(=O)C(CC(C)C)NC(=O)C(C(C)C)NC(=O)[C@H](C)NC(=O)C(C(C)CC)NC(=O)C(CCCN=C(N)N)NC(=O)C(CCCCN)NC(=O)C(CCCN=C(N)N)NC(=O)C(CCCCN)NC(=O)C([C@H](C)CC)NC(=O)C(CCCCN)NC1=O (stereo not given in full) | -39.5% (active)
CC(=O)O[C@H]1Cc2c([nH]c3ccccc23)[C@@H](c2ccc(Cl)cc2)N1C(=O)CCNC(C)(C)C | 16.6% (inactive)
NC(=O)Nc1ccc(-n2cnc3cc(-c4ccc(O)cc4)ccc32)cc1 | 95.4% (inactive)
COC(=O)c1c2c(c(C)[n+]([O-])c1C)C(=O)C=C(NCc1ccc(Br)cc1)C2=O | -19.4% (active)
N=C(N)c1ccc(-c2ccc(-c3cc(Cl)cc(Cl)c3)s2)s1 | -67.9% (active)
CCN(CC)c1cc(/C=C/c2ccc(OC)c(OC)c2)nc2cc(F)c(F)cc12 | 112% (inactive)
Nc1ccc(Cl)c2c(=O)c3ccccc3[nH]c12 | 63.7% (inactive)
COc1cccc(-c2nc3sccn3c2-c2ccnc(NCCCNS(=O)(=O)c3ccc(F)cc3)n2)c1 | 12.1% (inactive)
CCCCCCCCCCCCCC | 87% (inactive)
O=C(/C=C(/C=C/c1coc2ccccc12)OB(F)F)/C=C/c1coc2ccccc12 | 88.6% (inactive)
CCN1C(=O)/C(=C/C=C/N(C)c2ccccc2)SC1=S | 78.2% (inactive)
